# SENP7 block = SENP7 protease inhibition | recombinant SENP7, Z-RLRGG-aminoluciferin luminescence, 40 min | inhibition, % at 5 µM | 330,000 tested, 1.5% active;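 active means inhibition above about 50% at the single test dose, limit read from the data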;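 further: plate controls were DMSO with enzyme for no effect and no enzyme buffer wells for full effect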
# SENP6 block = inhibitors of human SENP6 protease. AID 2599. Recombinant SENP6 catalytic domain, aminoluciferin luminescence. 330,000 tested, 1.8% active. Q9GZR1. inhibition, % at 10 µM;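 active means inhibition above about 50% at the single tested dose, limit read from the data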;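 further: plate controls were DMSO wells with enzyme for no effect and DMSO wells lacking enzyme for full effect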
# Platelet DG rel = modulates dense granule release in human platelets | human platelet-rich plasma, SFLLRN dense granule ATP release, luminescence | inhibition, %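 (compounds screened at 7.5 µM in platelet-rich plasma)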 | 300,000 tested, 0.22% active;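 active means mean replicate score, as percent of positive control, at or above 50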
# SENP8 block-1 = blocks the human protease SENP8; Q96LD8; purified SENP8, Z-RLRGG-aminoluciferin cleavage, luminescence; inhibition, % at 10 µM; 330,000 tested, 1.2% active; AID 2540; in the data active means inhibition above about 50%
# Target sequence (Q96LD8 whole entry, looked up): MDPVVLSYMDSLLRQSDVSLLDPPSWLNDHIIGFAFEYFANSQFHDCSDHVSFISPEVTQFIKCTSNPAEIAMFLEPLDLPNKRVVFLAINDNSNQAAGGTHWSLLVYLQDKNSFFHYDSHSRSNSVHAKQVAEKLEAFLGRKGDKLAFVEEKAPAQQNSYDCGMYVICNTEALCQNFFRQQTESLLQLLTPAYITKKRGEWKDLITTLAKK
# SENP8 block-2 = SENP8 (human) protease inhibition. recombinant SENP8, Nedd8 substrate fluorescence. 360,000 tested, 0.64% active. inhibition, % at 20 µM; in the data active means inhibition mostly above about 40%, no sharp cut-off; inactive means mostly below about 27%
# SENP8 conf = human SENP8 inhibition, confirmed. AID 488912. shares compounds with SENP7 block. 6,200 tested, 40% active. Recombinant SENP8, Z-RLRGG-aminoluciferin luminescence, 60 min. inhibition, % at 12.5 µM;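 active means mean inhibition across replicates above about 50%, limit read from the data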
# SENP6 confirm = confirmation of human SENP6 protease inhibitors; shares compounds with SENP7 block; recombinant SENP6, Z-RLRGG-aminoluciferin luminescence; inhibition, % at 12.5 µM; 6,200 tested, 58% active; AID 488915
# SENP7 conf = confirmation of human SENP7 protease inhibitors | 6,200 tested, 69% active | recombinant SENP7, Z-RLRGG-aminoluciferin luminescence, 40 min | shares compounds with SENP7 block | inhibition, % at 12.5 µM | AID 488917
# Casp3 select = selectivity test for SENP inhibitors: human caspase-3 inhibition; shares compounds with SENP7 block; purified caspase-3, Z-DEVD-aminoluciferin luminescence, 60 min; inhibition, % at 12.5 µM; 6,200 tested, 60% active;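 active means mean inhibition above about 50%, limit read from the data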;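 further: plate controls were enzyme with DMSO for no effect and wells without caspase-3 for full effect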
# Target sequence (P42574 28-227 limits assumed): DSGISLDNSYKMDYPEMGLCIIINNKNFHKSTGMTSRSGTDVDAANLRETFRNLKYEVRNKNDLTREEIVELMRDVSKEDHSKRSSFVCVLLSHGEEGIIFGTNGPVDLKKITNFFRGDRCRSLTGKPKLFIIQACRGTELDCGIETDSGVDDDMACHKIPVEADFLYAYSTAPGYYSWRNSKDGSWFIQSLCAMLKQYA
# Luc interf = luminescence interference (SENP counter-screen); 6,200 tested, 39% active; inhibition, % at 12.5 µM; Pre-incubated SENP8/Z-RLRGG-aminoluciferin, luciferase luminescence interference; shares compounds with SENP7 block;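 active means mean inhibition above about 50% when retested at one dose, limit read from the data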;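 further: plate controls were DMSO wells with completed reaction for no effect and substrate without enzyme for full effect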
# Numbers without * were called inactive; i = inactive; . = no result shown. This is a sample that favours compounds with a hit; in the whole collection about 2.4% have one here.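 How the source made its calls, unless noted: active means mean inhibition above about 50% in the one-dose retest (limit read from the data); inactive means the rest.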
SMILES,SENP7 block,SENP6 block,Platelet DG rel,SENP8 block-1,SENP8 block-2,SENP8 conf,SENP6 confirm,SENP7 conf,Casp3 select,Luc interf
Cc1ccc(S(=O)(=O)N2[C@@H](Cc3ccccc3)CO[C@H]2CC(=O)c2ccccc2)cc1,.,.,.,.,10,.,.,.,.,.
O=C(COC(=O)c1ccc(O)cc1)Nc1ccccc1[N+](=O)[O-],8,57*,-3,37,22,46,39,70*,52*,42
O=C(COC(=O)c1cccnc1Cl)c1ccc(Cl)s1,76*,56*,.,42,11,67*,63*,88*,80*,76*
CCCN1CCN(C(=O)c2ccccc2-c2nc3ccccc3s2)CC1,-7,0,-3,-2,-4,.,.,.,.,.
CCN(CC)CCNC(=O)c1ccc(NC(=O)C2CC(=O)N(CCc3ccc(OC)c(OC)c3)C2)cc1 (configuration not stated),-7,-3,.,12,-13,.,.,.,.,.
Cc1cc(NC(=O)C(C)SCC(=O)NCc2ccc(F)cc2)no1 (configuration not stated),-9,-10,.,-11,-80,.,.,.,.,.
O=C(Nc1cccnc1)c1ccc(Oc2ccccc2)cc1,89*,90*,17,78*,31,85*,88*,98*,85*,70*
Cn1c(=O)c2c(ncn2CC(=O)N2CCN(C(=O)c3ccco3)CC2)n(C)c1=O,9,-19,-3,5,3,.,.,.,.,.
Cc1cc(C(=O)Nc2ccc(N3CCCC3)c(Cl)c2)ccc1[N+](=O)[O-],52*,60*,1,12,24,2,20,65*,38,16
CCOc1ccc2nc(NC(=O)c3cccnc3)sc2c1,86*,84*,22,71*,-133,12,20,41,40,6
Cc1c(C(=O)Nc2ccccn2)oc2ccccc12,76*,64*,11,57*,2,1,55*,79*,56*,56*
O=c1oc2cc(OCc3c(F)cccc3Cl)ccc2cc1-c1ccccn1,-11,-27,2,-10,-389,.,.,.,.,.
Cc1ccsc1/C=N/Nc1nc2ccccc2s1,86*,87*,-2,72*,-173,-9,62*,87*,47,58*
CC(C)Oc1ccc(S(=O)(=O)N2CCOCC2)cc1NC(=O)c1cc([N+](=O)[O-])ccc1N1CCOCC1,-6,-20,8,-2,15,.,.,.,.,.
Cc1cccc(NC(=O)Nc2cccc3ccccc23)c1,-5,-7,-8,-1,-117,.,.,.,.,.
CS(=O)(=O)N1CCN(c2ccc(NC(=O)c3ccc([N+](=O)[O-])o3)cc2)CC1,.,.,-8,.,39,.,.,.,.,.
O=C(CCN1C(=O)/C(=C/c2ccc(Cl)cc2)SC1=S)Nc1cccc(C(=O)O)c1,5,8,31,34,18,.,.,.,.,.
C#CCSc1nc(=O)c2cccnc2n1-c1ccc(C)cc1,7,-21,-12,3,33,.,.,.,.,.
CCOC(=O)N1CCN(C2=Nc3cccc4cccc2c34)CC1,-1,75*,-3,48,-39,-20,-17,-4,-5,-2
COc1ccc2[nH]c3c(c2c1)CCN1C(=O)C(CC(=O)NCCc2ccccn2)C[C@H](C(=O)N2CCOCC2)[C@@]31CCC1CCCC1 (some centres not stated),4,.,.,.,11,.,.,.,.,.
CCc1c(C)sc(NC(=O)c2ccoc2C)c1C(N)=O,-9,-5,0,0,-88,.,.,.,.,.
O=C(Oc1ccc[nH]c1=O)c1ccc(F)cc1,.,.,.,.,16,.,.,.,.,.
O=C(Nc1cccc([N+](=O)[O-])c1)c1ccc2ccccc2c1O,92*,90*,0,92*,5,-4,30,28,27,0
CSc1ccc(-c2cc(=O)c3ccccc3o2)cc1,-12,59*,15,57*,-280,66*,63*,84*,51*,38
Cc1cc(C(=O)CSc2nc(N)cc(=O)[nH]2)ccc1F,1,7,2,90*,20,2,4,3,-4,1
SMILES,SENP7 block,SENP6 block,Platelet DG rel,SENP8 block-1,SENP8 block-2,SENP8 conf,SENP6 confirm,SENP7 conf,Casp3 select,Luc interf
CCCS/C(N)=N/N=C/c1cc(C)ccc1O,11,53*,-4,10,32,20,17,59*,20,17
C/C(=N\NC(=O)CCC(=O)Nc1ccc(C)c(C)c1)C1CC1,10,-10,.,-7,2,.,.,.,.,.
Cc1ccc(-c2nnc(SCc3ccccc3F)o2)cc1,58*,67*,-2,49,4,61*,70*,87*,45,43
Cc1ccc(C(=O)O/N=C(\N)c2ccccn2)cc1C,98*,98*,19,93*,19,95*,95*,101*,96*,86*
CC(=O)Oc1cccc(-c2nc3ccccc3c(=O)o2)c1,-21,-15,2,-17,-8,.,.,.,.,.
COc1cccc(N/C(N)=N/c2nc(C)cc(=O)[nH]2)c1,-4,-12,2,1,6,.,.,.,.,.
O=C(N/N=C/c1ccc(-c2ccccc2[N+](=O)[O-])o1)c1cncc(Br)c1,9,33,1,26,2,.,.,.,.,.
Cc1cc(C)cc(C(=O)O/N=C(\N)c2ccc(Br)cc2)c1,0,-4,6,-5,8,.,.,.,.,.
CC(=O)N(/N=C1/C(=O)Nc2ccccc21)c1ccccc1,-7,-23,0,-1,20,.,.,.,.,.
Cc1nonc1CN(C)C(=O)CC1C(=O)NCCN1Cc1ccc(F)c(F)c1 (configuration not stated),-2,6,6,3,-7,.,.,.,.,.
Cc1ccc2oc(/N=C(\N)NC(=O)C3CC3)nc2c1,0,21,1,-2,14,.,.,.,.,.
Cn1c(C(=O)Nc2ccc3c(c2)OCO3)cc2sccc21,63*,71*,-1,46,-23,59*,61*,88*,47,44
Cc1ccc(C(=O)O/N=C(\N)c2nonc2N)cc1,101*,98*,47,97*,4,98*,98*,101*,97*,97*
CC(/C=N/Nc1nnc2c(n1)[nH]c1ccccc12)=C\c1ccco1,83*,7,-12,-3,11,3,-1,-3,-1,-2
COc1ccc(OC)c(N=Cc2c(O)c3ccccc3oc2=O)c1,-1,-21,0,-25,-82,.,.,.,.,.

# From PubChem BioAssay
